Sampled rows, rich in hits. Any-hit rate of the full collection: about 3.2%.
Pol III holo inh = qHTS Assay for Inhibitors of DNA Polymerase III Holoenzyme System; 71,000 tested, 0.25% active; reconstituted DNA polymerase III holoenzyme replication, biochemical; Potency, µM (titrated, usually from 57.1 µM); AID 603, 2007
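Reconstituted *E. coli* holoenzyme (0.35 nM Pol III, 1 nM beta, 154 nM SSB, 2 nM primase) was preincubated with compound for 15 min at RT. Synthesis on 1.4 nM ssM13Gori ran 35 min, then was stopped with PicoGreen/EDTA and read as dsDNA fluorescence.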
Caspase-1 inhib = qHTS Assay for Allosteric/Competitive Inhibitors of Caspase-1; P29466; Caspase-1 enzyme, Ac-WEHD-AFC fluorogenic rate; Potency, µM (titrated, usually from 57.5 µM), most hits filed as inhibitors; 75,000 tested, 0.03% active
Casp7 inh = qHTS Assay for Allosteric/Competitive Inhibitors of Caspase-7; AID 889, 2007; 75,000 tested, 0.02% active; recombinant caspase-7, Ac-DEVD-AFC fluorescence rate; Potency, µM (doses to about 57.5 µM), usual class: inhibitors; active = well fitted inhibition curve with a large enough effect in the main read-out, with a control signal flat, not every such curve was filed as active; inconclusive = small, poorly fitted or top-dose-only effect, or a change in a side signal
Tau filament bind = qHTS Assay for Tau Filament Binding | Microtubule-associated protein tau (Homo sapiens), P10636 | recombinant tau filaments, thioflavin S fluorescence, 15 h; filaments grown with octadecylsulfate alongside compound | Potency, µM (titrated, usually from 57.1 µM) | 71,000 tested, 2% active | AID 596, 2007;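 note: actives lower thioflavin S fluorescence by blocking filaments or displacing dye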
Target sequence (P10636 whole entry, looked up): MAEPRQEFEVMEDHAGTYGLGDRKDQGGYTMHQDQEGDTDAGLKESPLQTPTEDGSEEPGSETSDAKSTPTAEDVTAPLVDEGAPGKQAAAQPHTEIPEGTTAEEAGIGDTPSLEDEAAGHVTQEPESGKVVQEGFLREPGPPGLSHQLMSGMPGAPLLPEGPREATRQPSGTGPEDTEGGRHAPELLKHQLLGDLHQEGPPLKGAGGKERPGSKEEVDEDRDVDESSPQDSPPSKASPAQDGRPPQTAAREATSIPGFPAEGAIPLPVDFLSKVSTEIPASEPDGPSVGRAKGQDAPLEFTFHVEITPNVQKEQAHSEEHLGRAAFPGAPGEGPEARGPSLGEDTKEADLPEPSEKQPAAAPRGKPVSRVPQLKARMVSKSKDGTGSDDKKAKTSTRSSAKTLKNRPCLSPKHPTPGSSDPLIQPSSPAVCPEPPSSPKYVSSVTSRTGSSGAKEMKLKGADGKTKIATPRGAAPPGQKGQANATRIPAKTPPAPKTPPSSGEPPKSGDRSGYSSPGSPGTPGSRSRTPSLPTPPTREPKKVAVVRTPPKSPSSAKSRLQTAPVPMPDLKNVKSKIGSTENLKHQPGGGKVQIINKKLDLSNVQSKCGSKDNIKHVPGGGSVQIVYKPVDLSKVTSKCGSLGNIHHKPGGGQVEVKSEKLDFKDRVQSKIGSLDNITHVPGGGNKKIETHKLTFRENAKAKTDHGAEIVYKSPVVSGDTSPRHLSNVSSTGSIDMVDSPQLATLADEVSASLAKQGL
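His-tagged recombinant human tau (exons 2, 3 and 10 included), 1 uM, was induced to fibrillize by 30 uM sodium octadecylsulfate with compound present. After 15 h at 37 C, thioflavine S fluorescence (ex 450, em 510 nm) was read.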
15-hLO inh = qHTS Assay for Inhibitors of 15-hLO (15-human lipoxygenase); 74,000 tested, 1.4% active; Potency, µM (series often up to 57.1 µM), most hits filed as inhibitors; purified 15hLO-1, xylenol orange hydroperoxide absorbance; AID 887, 2007; note: nearly all actives have a fitted effect of over 55% in size
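Hydroperoxide formed from arachidonic acid (50 uM) by purified human 15hLO-1 (40 nM) oxidizes ferrous iron, and the ferric-xylenol orange complex is read at 573 versus 405 nm. Compounds were preincubated 15 min; reaction ran 6 min at room temperature.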
Hits are given with their value; n = inactive; u = inconclusive; x = no result given; [ ] = another dose, or the depositor's remark. Unless noted, calls come from the whole dose curve; as a rule, active = well fitted curve in the direction sought with a large enough effect; inconclusive = small, poorly fitted or top-dose-only effect, or another doubt; inactive = no such curve, though single readings can be large; an effect the other way counts as inactive or inconclusive.

SMILES	Pol III holo inh	Caspase-1 inhib	Casp7 inh	Tau filament bind	15-hLO inh
CCOC(=O)c1c(C)nc2c3ccccc3ccn12	n	n	n	n	15.8µM
Cc1cc(NC(=O)CCCC(=O)N(CC(=O)NC2CCCCC2)c2ccccc2)no1	u	n	n	n	25µM
C=CC[C@@H]1C=C[C@@H](O/N=C\[C@@H](OC)[C@H](C)/C=C\CC(=O)OC)[C@@H](CO)O1	x	n[11.5 µM]	n[11.5 µM]	x	n[11.4 µM]
Cn1c(=O)c(C(=O)COC(=O)c2cc(C(F)(F)F)nc3c(C(F)(F)F)cccc23)c(N)n(Cc2ccccc2)c1=O	x	n	n	x	x
CCOC(=O)CCN1C(=O)[C@H]2[C@H]3[C@H](O)[C@H](O)C/C(=N/NC(=O)OCC)[C@H]3CC[C@@H]2C1=O	x	n[11.5 µM]	n[11.5 µM]	x	n[11.4 µM]
Cc1cccc(NC(=O)Nc2ccc(C#N)cc2)n1	25µM	n	n	n	n
CCn1c(C)nc2cc(S(=O)(=O)N3CCCCC3)ccc21	n	n	n	n	n
Cn1cc(C2=C(c3cn(CCCSC(=N)N)c4ccccc34)C(=O)NC2=O)c2ccccc21	x	n	n	x	20µM
COc1ccc(/C=C(\C#N)C(N)=O)cc1OC	n[11.4 µM]	n[11.5 µM]	n[11.5 µM]	n[11.4 µM]	n[11.4 µM]
CC[C@H](C)[C@@H]1O[C@]2(CC[C@@H]1C)C[C@H]1C[C@H](CC=C(C)[C@@H](O[C@H]3C[C@H](OC)[C@H](O[C@H]4C[C@H](OC)[C@H](O)[C@H](C)O4)[C@H](C)O3)[C@@H](C)C=CC=C3CO[C@@H]4[C@@H](O)C(C)=C[C@H](C(=O)O1)[C@@]34O)O2	n	n	n	n	n
Nc1nc2ccc(Cl)cc2c2nc(-c3ccco3)nn12	n	n	n	n	n
CN1CCc2c(sc3c2c(=O)n(-c2ccccc2)c2nnc(SCc4ccc(F)cc4)n32)C1	n	n	n	4µM	u
Cc1ccc(-c2cc(-c3ccccc3)c(C#N)c(N)n2)o1	n	x	u	3.16µM	u
CC(=O)c1cc(C)oc1C	n	n	n	n	n
CC(C)Oc1ccc(C2c3c(oc4ccccc4c3=O)C(=O)N2CCCN2CCOCC2)cc1 (stereo unspecified)	n	n	n	15.8µM	n
N#Cc1cccc(NC(=O)Nc2cccs2)c1	n	n	u	u	u
O=C1Nc2ccc(I)cc2/C1=C/c1cc(Br)c(O)c(Br)c1	n	n	n	1µM	13µM
Cc1ccc(C(=O)CCNc2cccc(Br)c2)o1	n	n	n	n	13µM
COc1ccc(NC(=O)C2CCCN2S(=O)(=O)c2ccc3c(c2)CCC(=O)N3)c(OC)c1 (stereo unspecified)	n	n	n	25µM	n
CCOC(=O)CCN1C(=O)[C@H]2[C@H]3[C@H](O)[C@H](O)C/C(=N/NC(=O)OCC)[C@@H]3CC[C@@H]2C1=O	x	n[11.5 µM]	n[11.5 µM]	x	n[11.4 µM]
COc1ccc(C(=O)N2CCC[C@@]3(CCN(c4cccc(-c5ccccc5)c4)C3)C2)cc1	n	n	n	n	25.1µM
COc1cc(CNc2cc(C)ccc2C)cc(OC)c1OC	x	n	n	x	n
Cc1ccc2oc(-c3ccccc3)c(O)c(=O)c2c1	n	n	n	31.6µM	n
COc1ccc(Oc2cn[nH]c2-c2ccc(O)cc2O)cc1	n	n	n	n	n
COC(=O)NC(c1cccc(C)c1)[C@]1(C(C)=O)CCCC1=O (stereo partly specified)	x	n[11.5 µM]	n[11.5 µM]	x	n[11.4 µM]
SMILES	Pol III holo inh	Caspase-1 inhib	Casp7 inh	Tau filament bind	15-hLO inh
CCCc1cc(C(N)=O)c(NC(=O)C2CCCO2)s1 (stereo unspecified)	n	n	n	n	25.1µM
C=CCc1cccc(CNc2nc3ccccc3n2CCN2CCOCC2)c1O	n	n	n	25µM	n
Nc1cc(N)c(OCC(F)(F)F)cc1OCC(F)(F)F	n	u	n	16µM	u
O=C(Nc1ccc(N2CCOCC2)cc1)c1ccc2nc(-c3ccco3)c(-c3ccco3)nc2c1	n	n	n	7.94µM	n
Cc1ccc(-c2cc(-c3ccccc3Cl)c(C#N)c(N)n2)o1	n	x	u	12.6µM	7.94µM
Cc1ccc2nc(-c3ccc(N)cc3)sc2c1S(=O)(=O)O	u	x	u	n	n
CN(Cc1cc(C(C)(C)C)cc(Br)c1O)Cc1cc(C(C)(C)C)cc(Br)c1O	n[11.4 µM]	n[11.5 µM]	n[11.5 µM]	n[11.4 µM]	n[11.4 µM]
CN1CCc2nc(NC(=O)c3cccc(S(=O)(=O)N4CCc5ccccc54)c3)sc2C1	n	u	u	n	16µM
CN1CC[C@H](CN2c3ccccc3Sc3ccccc32)C1	n[11.4 µM]	n[11.5 µM]	n[11.5 µM]	4µM	n[11.4 µM]
CC(C)(C)c1ccc(OCC(=O)O)c(Cl)c1	n[11.4 µM]	n[11.5 µM]	n[11.5 µM]	n[11.4 µM]	n[11.4 µM]
O=C1OC(=O)[C@@H]2[C@@H]1[C@@H]1CC[C@H]2O1	n	n	n	n	n
C[C@@H](c1ccccc1)N1C(=O)[C@H]2[C@H]3[C@H](O)[C@H](O)C/C(=N/NC(=O)OCc4ccccc4)[C@@H]3CC[C@@H]2C1=O	x	n[11.5 µM]	n[11.5 µM]	x	n[11.4 µM]
Cc1cccc(C)c1NC(=O)Nc1cccs1	n	n	n	n	25µM
O=C(O)C[C@H](S)C(=O)O	n[11.4 µM]	n[11.5 µM]	n[11.5 µM]	n[11.4 µM]	n[11.4 µM]
CO[C@@H]1COC(=O)[C@@H](C)COC(=O)[C@@H](C)NC(=O)C/C=C\[C@@H]1C	x	n[11.5 µM]	n[11.5 µM]	x	n[11.4 µM]
Nc1c(S(=O)(=O)c2cccc(Cl)c2)c2nc3ccccc3nc2n1/N=C/c1ccc(O)c(O)c1	n	n	n	u	15.8µM
C=Cc1c(C)c2cc3nc(cc4[nH]c(cc5nc(cc1[nH]2)C(C)=C5CCC(=O)O)c(CCC(=O)OC)c4C)[C@@]1(C)C3=CC=C(C(=O)OC)[C@H]1C(=O)OC (tested in a mixture with another compound)	n	n	n	1.6µM	n
COc1cc(CNc2ccc(C)c(C)c2)cc(OC)c1OC	n	n	n	u	10µM
CO[C@@H]1COC(=O)[C@H](COCc2ccccc2)NC(=O)C/C=C\[C@@H](C)[C@H](OC)COC(=O)[C@H](COCc2ccccc2)NC(=O)C/C=C\[C@H]1C	x	n[11.5 µM]	n[11.5 µM]	x	n[11.4 µM]
CC(C)(C)C1CCc2[nH]c3ccccc3c(=O)c2C1 (stereo unspecified)	x	n	n	x	n
COc1ccc(Cl)cc1NC(=O)C1CCCN(S(=O)(=O)c2cccc3nonc23)C1 (stereo unspecified)	n	n	n	25µM	n
O=C(Nc1ccccc1)c1ccc2nc(-c3ccco3)c(-c3ccco3)nc2c1	n	u	u	0.631µM	6.31µM
CCCn1c(C)nc2c(N3CCOCC3)nc(C)nc21	n	n	n	n	n
CCOC(=O)c1cnn2c(C(F)(F)F)cc(-c3ccccc3)nc12	n	x	u	12.6µM	n
COC(=O)[C@@]1(Cc2ccc(OC)cc2)[C@H]2c3cc(C(=O)N(C)C)n(Cc4ccc(OC)c(OC)c4)c3C[C@H]2CN1C(=O)c1ccccc1	n	n	n	n	x
COc1ccc2nc(/N=C\N(C)C)sc2c1	n	n	n	n	n
CC(C)c1ccc(C2CC(=O)N3CN(Cc4ccco4)CSC3=C2C#N)cc1 (stereo unspecified)	n	n	n	u	12.6µM
N#CCCN1CCN(C(=S)c2ccc(-c3ccc(Cl)c(Cl)c3)o2)CC1	n	n	n	13µM	u
Nc1nc(N)nc(CC(=O)O)n1	n[11.4 µM]	n[11.5 µM]	n[11.5 µM]	n[11.4 µM]	n[11.4 µM]
CCC[C@H](Sc1nc(N)nc2nc[nH]c12)C(=O)O	n[11.4 µM]	n[11.5 µM]	n[11.5 µM]	n[11.4 µM]	n[11.4 µM]

Screens (PubChem BioAssay)
